In PubChem BioAssay (NCATS):
Records with an inconclusive call do not appear. Entries that show only a call come without a potency. The source made the active and inactive calls. Calls follow the shape of the dose curve; as a rule, active = well fitted cell-killing curve with a large enough effect; inconclusive = small, poorly fitted or top-dose-only effect, or effect the other way; inactive = flat fitted curve, though single readings scatter.

Each compound was assayed on C33A (assay: Primary qHTS to identify gynecologic anti-cancer compounds using libraries of approved drugs and bioactive compounds (AID 1345084; also: nearly all actives have a fitted effect of over 55% in size)). Conditions: Gynecologic cancer cell panel viability, ATPlite luminescence, 48 h; series mostly up to 57.5 µM.
In short: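 Luminescence from the ATPlite ATP-monitoring reagent indicates viable cell number; lower signal means cytotoxicity. Cells received compound 16 h after seeding and were exposed for 48 h across five concentrations.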
Potency is read from the fitted curve at half-maximal effect.

SMILES	Potency
CC(C)c1cnn2c(NCc3ccccc3)cc(N[C@@H](CO)[C@H](O)CO)nc12	7.08 µM (active)
Cc1ccc2nc(NC(=O)CSc3nc4c(c(=O)n3-c3ccccc3)SCC4)sc2c1	inactive
CC(C)c1noc(N2CCC(COc3ccc(-c4ccc(S(C)(=O)=O)cc4)nc3)CC2)n1	inactive
C=CC(=O)Nc1cccc(Oc2nc(Nc3ccc(N4CCN(C)CC4)cc3OC)ncc2Cl)c1	inactive
Cc1c(C)n(Cc2ccc(-c3ccccc3C(=O)O)cc2)c2ccc(C(=O)N[C@@H](C)c3ccc([N+](=O)[O-])cc3)cc12	inactive
NC1(Cc2ccc(Cl)cc2)CCN(c2ncnc3[nH]ccc23)CC1	10 µM (active)
O=c1c2ccccc2nc2n1CCc1c-2[nH]c2ccccc12	inactive
CN(C)Cc1c(C(=O)NCCOc2ccc(C(=O)NO)cc2)oc2ccccc12	4.47 µM (active)
COc1cc(C(=O)N2CCC(N3CCN(C)CC3)CC2)ccc1Nc1ncc2c(n1)N(C)c1ccccc1C(=O)N2C	inactive
COc1cc2c(NC3CCN(C(C)C)CC3)nc(C3CCCCC3)nc2cc1OCCCN1CCCC1	28.2 µM (active)
CCCCOc1c(C(=O)c2c(F)cc(C)cc2F)cnc2n[nH]cc12	inactive
NCC(=O)Nc1ccc(-n2nc(C(F)(F)F)cc2-c2ccc3c(ccc4ccccc43)c2)cc1	inactive
Cc1cc(CN2CCN(c3c(Br)cnc4nc(-c5ccc(N6CCN(C)CC6)cc5)[nH]c34)CC2)no1	inactive
Cc1nc2ccc(CN(C)c3ccc(C(=O)N[C@@H](CCC(=O)O)C(=O)O)s3)cc2c(=O)[nH]1	inactive
CN1CCC(CNc2ccc3ncc(-c4cccc(OC(F)(F)F)c4)n3n2)CC1	inactive
Cc1cn2c(-c3cn[nH]c3)cnc2c(Nc2ccc(C(=O)N3CCNCC3)cc2F)n1	inactive
